# Cav32 inh – inhibitors of human Cav3.2 T-type calcium channel | Cav3.2-expressing cells, Fluo-4 calcium fluorescence FDSS; hits give low values | B-score at 10 µM | 4% of 100,000 active | AID 449739;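 active = single-dose well whose peak fluorescence ratio is a statistical outlier from its plate by either plate-standardised score or position-corrected B-score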
# CYP2C19 activ – activators of human cytochrome P450 2C19; P33261; recombinant CYP2C19, luciferin-H EGE luminescence; hits give high values; 0 = fully inhibited enzyme, 1 = untreated enzyme; activation factor at 5 µM; 96,000 tested, under 10 active; AID 1025;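 active = activation factor of at least 2 at 5 µM in the primary screen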
# CYP2C19 inh – human CYP2C19 inhibition | P33261 | CYP2C19 Supersomes, luciferin-H EGE luminescence, 30 min | inhibition, % at 5 µM | 21% of 96,000 active;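 active = CYP2C19 inhibition above a set limit at 5 µM in the primary screen, cut at about 50% in these data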
# CYP2C9 inh – inhibitors of human CYP2C9 | CYP2C9 Supersomes, luciferin-H conversion, luminescence | inhibition, % at 5 µM | 20% of 96,000 active;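 active = blocking of liver enzyme CYP2C9 beyond about 50% at 5 µM, limit read from the data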
# Target sequence (P11712 whole entry, looked up): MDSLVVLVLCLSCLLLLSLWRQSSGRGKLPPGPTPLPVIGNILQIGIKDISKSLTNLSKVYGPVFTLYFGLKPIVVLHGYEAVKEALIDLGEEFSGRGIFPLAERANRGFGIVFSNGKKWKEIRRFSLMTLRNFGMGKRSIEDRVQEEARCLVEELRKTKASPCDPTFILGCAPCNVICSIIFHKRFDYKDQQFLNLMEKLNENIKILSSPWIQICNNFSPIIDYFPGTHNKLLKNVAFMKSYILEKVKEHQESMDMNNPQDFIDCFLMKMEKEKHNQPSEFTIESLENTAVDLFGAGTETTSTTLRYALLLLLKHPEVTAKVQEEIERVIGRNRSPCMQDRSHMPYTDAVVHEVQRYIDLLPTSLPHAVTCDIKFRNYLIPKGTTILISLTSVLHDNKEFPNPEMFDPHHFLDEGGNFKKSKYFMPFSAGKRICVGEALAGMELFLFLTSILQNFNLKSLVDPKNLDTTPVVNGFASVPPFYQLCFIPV
# CYP2C9 activ – activators of human CYP2C9. P11712. recombinant CYP2C9, luciferin-H conversion, luminescence; hits give high values; factor 1 = untreated enzyme, 0 = blocked. activation factor at 5 µM. 1.4% of 96,000 active. AID 1024;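 active = activation factor of 2 or more for CYP2C9 at a 5 µM dose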
# Hits are given with their value; i = inactive; nt = no result shown. Sampled rows, rich in hits. Any-hit rate of the full collection: about 27%.
SMILES,Cav32 inh,CYP2C19 activ,CYP2C19 inh,CYP2C9 inh,CYP2C9 activ
CC1(C)Cc2ccccc2-c2nnc(SCC(=O)Nc3nc4ccccc4s3)n21,i,i,i,i,i
O=C(NC(=O)N1CCN(c2ccccc2F)CC1)c1ccccc1,i,i,60,i,i
CCOCCCNC(=O)c1ccc(CS(=O)(=O)Cc2ccc(C)cc2)o1,nt,i,i,i,i
C=CCn1c(SCC(=O)Nc2c(C)n(C)n(-c3ccccc3)c2=O)nc2scc(-c3ccccc3)c2c1=O,i,i,i,83.2,i
COc1ccc(S(=O)(=O)NCCSCc2ccco2)cc1C,i,nt,nt,nt,nt
O=C1CC2(CCOCC2)Oc2ccc3ccccc3c21,i,nt,nt,nt,nt
CCS(=O)(=O)n1nc(NCc2cccc(OC)c2)nc1NCc1cccc(OC)c1,-4.2,i,i,i,i
O=C(CCNc1ccccc1)c1cccc([N+](=O)[O-])c1,nt,i,67,i,i
O=S1(=O)C=CC(N2CCOCC2)C1 (stereo not drawn),i,i,i,i,i
CCOC(=O)c1ccccc1NS(=O)(=O)c1ccccc1,i,i,98.3,i,i
Cc1cc(N/C=C/C(=O)c2ccc(Br)cc2)no1,i,nt,nt,nt,nt
O=c1cc(-c2c(F)c(F)c(F)c(F)c2F)oc2c(F)c(F)c(F)c(F)c12,i,i,i,i,i
CCOc1ncccc1C(=O)OCC(=O)Nc1c(C)cccc1C,i,i,52.4,i,i
COc1ccc(OCc2ccc(C(=O)N3CCOCC3)cc2)cc1,i,nt,nt,nt,nt
COc1cc2c(C)nc(C)c(C#N)c2cc1OC,i,i,i,i,i
CCOC(=O)c1ccc(NC(=O)Nc2ccc(F)cc2)cc1,i,i,i,66,i
Cc1cc(=O)n2c3c(sc2n1)C(=O)N(Cc1ccccc1)C3=O,i,i,i,i,i
CCC(=O)Nc1sc2c(c1C#N)CC(C)(CC)OC2 (stereo not drawn),i,i,51,i,i
CC(C)(C)n1nc2c(c1NC(=O)COc1ccc(Cl)cc1)CSC2,-4.4,i,67,86,i
COc1ccc(Cl)cc1NC(=O)CSc1nnc(CN2CCOCC2)n1-c1ccc(Cl)cc1,i,i,i,i,i
CCc1cc(C(=O)Nc2ccccc2)cs1,i,i,76,i,i
CCCC1=C(C(=O)OCC)C(c2cc(Cl)cc(OC)c2OCC(=O)OCC)NC(=O)N1 (stereo not drawn),-5.2,i,i,88,i
COC(=O)C1CCN(S(=O)(=O)c2ccc(OC)cc2)CC1,i,i,89.0,i,i
Cc1ccc(OC(=O)c2ccc(N3CCOCC3)c([N+](=O)[O-])c2)cc1,i,i,i,i,i
Cc1nc2nc(-c3ccccc3)cc(=O)n2[nH]1,i,i,i,i,i
SMILES,Cav32 inh,CYP2C19 activ,CYP2C19 inh,CYP2C9 inh,CYP2C9 activ
CCOC(=O)N1CCN(C(=O)c2cc3c(s2)-c2ccccc2OC3)CC1,i,i,i,54.0,i
Cn1cc(Cl)c(C(=O)N2CCN(c3ncccn3)CC2)n1,i,nt,nt,nt,nt
CC(C)CNC(=O)CSc1ccc(Cl)cc1,i,i,i,i,i
CCn1c(CNC(=O)c2ccco2)nnc1SCC(=O)Nc1ccc(Br)cc1F,i,nt,nt,nt,nt
CC1CCCC(C)N1C(=O)CSc1nnc(COc2ccccc2)n1-c1ccccc1 (stereo not drawn),-3.5,i,65,i,i
Cn1c(SCc2ccccc2)nnc1-c1ccc2c(c1)OCO2,i,i,88.4,i,i
O=S(=O)(c1ccccc1)N1CCN(c2ncccn2)CC1,i,i,i,62,i
Cc1ccc(SCCC(=O)N2CCC(C)CC2)cc1,i,nt,nt,nt,nt
Cc1c(NC(=O)C2CCCN(S(=O)(=O)c3cnc[nH]3)C2)c(=O)n(-c2ccccc2)n1C (stereo not drawn),nt,i,i,i,i
COC(=O)c1ccccc1NC(=O)C1CCN(C(=O)c2cc(OC)c(OC)c(OC)c2)CC1,i,i,i,91,i
Cc1cccc(N2CCN(C(=O)Cn3cccc3)CC2)c1C,i,i,79,i,i
CCC(C)NC(=O)COc1ccc(S(=O)(=O)N2CCOCC2)cc1 (stereo not drawn),i,i,i,i,i
O=C(CCn1cccc1)NC1CCCc2ccccc21 (stereo not drawn),i,i,i,i,i
Fc1ccc(N2CCN(c3ccc4c(C(F)(F)F)cc(C(F)(F)F)nc4n3)CC2)cc1,-4,i,i,i,i
CCOC(=O)c1c(NC(=O)CSc2nc3ccccc3o2)sc(C)c1C,i,i,i,i,i
O=C1/C(=C/c2ccccc2)CCCc2ccccc21,i,i,i,i,i
CN(C(=O)COC(=O)COc1ccccc1F)C1CCS(=O)(=O)C1 (stereo not drawn),i,i,i,i,i
O=C(COc1ccc(-c2nnco2)cc1)N1CCN(S(=O)(=O)c2ccc3ccccc3c2)CC1,i,i,i,i,i
COc1cc(OC)cc(C(=O)NCc2nc(-c3ccccc3)no2)c1,i,i,73,61,i
N#C/C=C(/N)N1CCN(c2ccc(Cl)c(Cl)c2)CC1,i,i,i,i,i
CCC1CCC(C(=O)NC(C(=O)Nc2ccc3c(c2)OCCO3)C(C)C)CC1 (stereo not drawn),nt,i,i,i,i
COc1cccc(CNC(=O)CCNC(=O)Cn2ccc3ccccc3c2=O)c1,i,i,i,nt,nt
CC(C1CC1)N(C(=O)NC1CCS(=O)(=O)C1)c1ccccc1 (stereo not drawn),i,i,i,i,i
COc1cc(Nc2cc(C)nc3nc(C)nn23)cc(OC)c1OC,i,i,i,i,i
Cc1ccc(S(=O)(=O)Cc2ccc(C(=O)N3CCc4ccccc4C3)o2)cc1,i,i,92,56,i
SMILES,Cav32 inh,CYP2C19 activ,CYP2C19 inh,CYP2C9 inh,CYP2C9 activ
Cc1ccc(C)c(NC(=O)CS(=O)(=O)c2c[nH]c3ccccc23)c1,i,i,70,i,3.1
COc1cc(O)oc1C=Nc1ccc(Cl)cc1Cl,i,i,69,i,i
Cc1ccc(C)n1-c1ccc(-c2nnc3n2CCCCC3)s1,i,i,i,63.8,i
Cn1c(SCC(=O)NCCNC(=O)CSc2nnc(C(F)(F)F)n2C)nnc1C(F)(F)F,i,i,i,i,i
C/C(=N\OC(=O)c1cccc(C)c1)c1sc(-c2ccccc2)nc1C,i,i,52,i,i
COC(=O)c1cc(NC(=O)c2cccc(C(F)(F)F)c2)c(=O)oc1C/C=N/OCc1cccc(Cl)c1Cl,-4.6,i,i,i,i
COc1ccc(S(=O)(=O)NCCC(=O)NC(C)c2ccccc2)cc1 (stereo not drawn),i,i,i,i,i
CCSc1nc(-c2ccccc2)c(C#N)c(=O)[nH]1,i,i,i,i,i
CCCn1c(Sc2nnnn2-c2ccccc2)n[nH]c1=O,i,i,i,i,i
COc1cc(Cn2ccnc2)c(OC)cc1Cn1ccnc1,i,i,78,73,i

# Source: PubChem (several laboratories)
